# PMC4336329 (PLoS ONE, 2015)
# The campaign covered roughly 310,000 compounds. About 14,000 (4.5%) showed an effect of 50% or more. Effects have a minus sign here. The sample holds strong results, similar compounds and a random draw of the others, so the mix is not that of the screen.
# Target: human ether-à-go-go-related gene (hERG) potassium channel (human, UniProt Q12809)
# Test: primary screen, population patch clamp on CHO cells stably expressing hERG; higher = less effect of the substance
# 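Note: peak tail current of the secondary pulse compared with the same well before compound.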
# human ether-à-go-go-related gene (hERG) potassium channel, sequence (Q12809 whole entry, looked up): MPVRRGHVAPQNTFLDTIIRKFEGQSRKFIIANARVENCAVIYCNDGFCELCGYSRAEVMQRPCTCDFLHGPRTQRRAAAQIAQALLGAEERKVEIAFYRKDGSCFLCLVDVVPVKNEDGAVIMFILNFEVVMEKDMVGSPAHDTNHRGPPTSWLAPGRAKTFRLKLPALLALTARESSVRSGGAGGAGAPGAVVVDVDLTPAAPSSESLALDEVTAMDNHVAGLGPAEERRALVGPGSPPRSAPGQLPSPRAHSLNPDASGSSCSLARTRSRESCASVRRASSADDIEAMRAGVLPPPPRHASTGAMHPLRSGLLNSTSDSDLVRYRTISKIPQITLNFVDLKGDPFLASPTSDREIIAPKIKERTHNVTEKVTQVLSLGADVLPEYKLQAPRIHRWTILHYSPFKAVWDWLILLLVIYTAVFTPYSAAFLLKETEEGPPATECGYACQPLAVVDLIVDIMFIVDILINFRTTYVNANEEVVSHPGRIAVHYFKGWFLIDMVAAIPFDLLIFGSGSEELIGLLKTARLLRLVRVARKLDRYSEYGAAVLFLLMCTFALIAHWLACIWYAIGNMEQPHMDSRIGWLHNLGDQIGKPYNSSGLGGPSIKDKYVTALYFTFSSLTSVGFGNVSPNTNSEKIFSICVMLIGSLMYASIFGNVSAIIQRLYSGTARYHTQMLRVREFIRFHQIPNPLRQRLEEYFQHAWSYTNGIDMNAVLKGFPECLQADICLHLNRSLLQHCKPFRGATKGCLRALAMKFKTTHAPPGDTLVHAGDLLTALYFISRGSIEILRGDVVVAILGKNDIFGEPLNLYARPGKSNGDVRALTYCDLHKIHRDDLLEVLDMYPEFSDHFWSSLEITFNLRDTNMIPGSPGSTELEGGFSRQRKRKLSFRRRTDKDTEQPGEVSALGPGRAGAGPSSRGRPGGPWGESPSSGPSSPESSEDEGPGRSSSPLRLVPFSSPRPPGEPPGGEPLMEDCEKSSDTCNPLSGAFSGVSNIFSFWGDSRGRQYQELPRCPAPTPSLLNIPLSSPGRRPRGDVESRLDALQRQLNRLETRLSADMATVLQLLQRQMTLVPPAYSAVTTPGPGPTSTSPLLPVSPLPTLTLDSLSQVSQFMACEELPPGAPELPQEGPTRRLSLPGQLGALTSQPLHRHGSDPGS
row,SMILES,"hERG current change (%, negative = inhibition) at 10uM"
1,CCCCOc1ccc(C(=O)N2CCC(C)CC2)cc1,-9.48%
2,O=C(c1cccc(N2C(=O)C3CC=CCC3C2=O)c1)N1CCCCCC1 (stereo not drawn),-3.26%
3,CCOC(=O)N1CCN(CC(=O)Nc2ccc(F)c(F)c2)CC1,-62.4%
4,COc1ccc(S(=O)(=O)n2nc(OC(=O)c3cccs3)cc2N)cc1,-3.07%
5,O=C(COc1ncnc2ccccc12)Nc1ccc(S(=O)(=O)N2CCOCC2)cc1,9.94%
6,COc1cc(OC)c(C(=O)Nc2cccc(C(C)=O)c2)cc1OC,-9.08%
7,CC(=O)OC[C@H]1O[C@@H](n2ccc(=O)[nH]c2=S)C(OC(C)=O)C1OC(C)=O (stereo partly drawn),-4.01%
8,Cl.O=C(CN1CCN(c2cccc(C(F)(F)F)c2)CC1)Nc1cccc(C(F)(F)F)c1,-1.14%
9,Fc1ccc(NC(=S)N/N=C/c2cccc(Br)c2)c(F)c1,3.9%
10,Cc1ccc(C(=O)NC2CCN(CCCC(=O)c3ccc(F)cc3)CC2)cc1,-74%
11,O=C(CSc1nc(-c2ccccc2)c(-c2ccccc2)[nH]1)NCc1ccco1,-1.63%
12,COC(=O)Cn1c(=O)c(C(=O)CCl)c(N)n(Cc2ccccc2)c1=O,-0.133%
13,CCn1cc(Br)c(C(=O)Nc2ccc(Cl)cc2Cl)n1,7.24%
14,Cc1cc(Cl)ccc1OCC(=O)Nc1cccc(S(=O)(=O)N2CCCC2)c1,-1.87%
15,COc1ccc(Cc2nnc(SCC(=O)Nc3ccc(C)cc3C)[nH]c2=O)cc1,-16.8%
16,O=C(Nc1ccc(Cl)cc1)C(c1ccccc1)N1CCOCC1 (stereo not drawn),-27.6%
17,CC1(c2nnc(-c3ccccc3)o2)CC(c2ccccc2)=NO1 (stereo not drawn),-11.6%
18,COc1cccc(CN(C)CC2CCCN(CCc3ccc(Cl)cc3)C2)c1OC (stereo not drawn),-74.5%
19,O=C(O)c1ccc(NC(=O)c2cccs2)cc1,10.1%
20,Cc1nc2c([nH]1)C1(CCN(Cc3ccccc3)CC1)C(C#N)=C(N)O2.Cl,-52.5%
21,O=C1CCCC2=C1C(c1ccccc1)C1C(=O)c3ccccc3C1=N2 (stereo not drawn),6.16%
22,COc1ccc(CC(=O)NCc2nnc(SCc3ccc([N+](=O)[O-])cc3)n2C)cc1,-63.6%
23,COc1ccc(-c2cc(=O)n(-c3nc4ccccc4[nH]3)[nH]2)cc1,-53.1%
24,CCOC(=O)c1[nH]c2ccc(OC)cc2c1NC(=O)CCN1CCCC(C)C1 (stereo not drawn),-36.9%
25,CCN(CC(=O)Nc1ccc2c(c1)OCCO2)C(=O)CSCC(=O)Nc1ccc(C)cc1,-31.1%

row,SMILES,"hERG current change (%, negative = inhibition) at 10uM"
1,Cc1ccc(-n2c(C)nn(CCOc3ccccc3)c2=O)cc1,1.54%
2,CCNc1nc(NCC)nc(N(C#N)CCOc2ccccc2)n1,-55.1%
3,CCCCc1ccc(NC(=O)CSc2nc(=O)n(CCN(C)C)c3c2CCC3)cc1,-56.4%
4,Cc1oc(-c2ccc(Cl)cc2)nc1CN1CCCC(C(=O)NCc2cccnc2)C1 (stereo not drawn),-60.8%
5,O=C(CN1C(=O)NC2(CCCCC2)C1=O)N1CCN(S(=O)(=O)c2ccccc2)CC1,13.8%
6,CC(C)NC(=O)CSCc1ccccc1Cl,12.9%
7,O=C(CN1C(=O)c2cccc3cccc1c23)Nc1ccc(S(=O)(=O)N2CCOCC2)cc1,-9.06%
8,O=C(Nc1ccccc1C(=O)N1CCCC1)c1cccc(S(=O)(=O)N2CCCCCC2)c1,-39.3%
9,O=C(CSc1nncc2ccccc12)Nc1ccc(C(=O)O)cc1,10.6%
10,O=C(COc1ccc([N+](=O)[O-])cc1)Nc1ccc(N2CCCC2)cc1,12.1%
11,COc1cc(/C=N\Nc2nc3ccccc3[nH]2)cc(OC)c1OC,-19.8%
12,CCOCCc1nnc(NC(=O)C2CC(=O)N(c3ccc(OCC)cc3)C2)s1 (stereo not drawn),-18.1%
13,CC(C)Cn1c(NCCN(C)C)nc2c1c(=O)[nH]c(=O)n2C,10.1%
14,COc1ccc(OC)c(S(=O)(=O)N2CCC3(CC2)CC(=O)c2ccccc2O3)c1,-47.1%
15,O=C(C1CCCC1)N1CCCC(Nc2ccc(F)cc2)C1 (stereo not drawn),-37.2%
16,N#CC1=C(N)Oc2n[nH]c(-c3ccccn3)c2C1c1c(F)cccc1Cl (stereo not drawn),-3.23%
17,Cc1ccc2[nH]c(=O)c(CN(Cc3ccco3)C(=O)N3CCOCC3)cc2c1,-0.449%
18,COc1ccccc1NS(=O)(=O)c1cc(C(=O)NCC(c2ccco2)N2CCCCC2)ccc1C (stereo not drawn),-48.6%
19,N=C(N)c1c(O)n(C2CCCCC2)c(=O)n(C2CCCCC2)c1=O,18.5%
20,COc1cccc2c1-c1c(C(=O)O)cccc1C2=O,15.7%
21,O=C(NCc1ccc(F)cc1)C(c1ccc(F)cc1)N(C(=O)c1csnn1)C1CC1 (stereo not drawn),9.3%
22,COC(=O)c1cc(OC)c(OC)cc1NCC(=O)Nc1cccc(C(F)(F)F)c1,13.8%
23,O=C(CN1CCCC1)Nc1ccccc1C(=O)c1ccccc1,-2.59%
24,COc1ccccc1CNc1nc2nc(C)c(Cl)c(=O)n2[nH]1,-2.39%
25,CCN(CC(=O)Nc1ccc(NC(C)=O)cc1)C(=O)/C=C/c1ccc2c(c1)OCO2,0.823%

row,SMILES,"hERG current change (%, negative = inhibition) at 10uM"
1,CCOc1ccc2c(c1)ncn2Cc1ccccc1,8.33%
2,Cc1nn(C)c(C)c1CNC(=O)Nc1cccc(Cl)c1C,1.35%
3,Cc1ccc(S(=O)(=O)C2(C(=O)N3CCN(c4cc(C)ccc4C)CC3)CC2)cc1,-15.2%
4,CCN1CCCC1CNC(=O)Cn1cccc1C(=O)c1ccccc1 (stereo not drawn),-3.53%
5,CCOC(=O)c1c(NC(C)=O)sc2c1CCN(Cc1ccccc1)C2.Cl,-20.5%
6,CC1CCN(C(=S)c2cn(Cc3ccc(F)cc3)c3ccccc23)CC1,-1.82%
7,COC(=O)c1ccc(COc2cccc3c2CCN(Cc2cccc(C)c2)C3=O)o1,-3.41%
8,COc1ccc(-n2nc(C(=O)NCC3CCCO3)c3ccccc3c2=O)cc1 (stereo not drawn),31.7%
9,CCOC(=O)C1CCN(CCCSc2ccccc2)CC1.Cl,-62.4%
10,Cc1ccc(OCc2cc(C(=O)NCC3COCCO3)no2)cc1C (stereo not drawn),-10%
11,COc1ccc(-c2[nH]ncc2CN2CCC(N3CCSCC3)CC2)c(F)c1,1.98%
12,O=C(CSc1cn(Cc2cccc(F)c2)c2ccccc12)NCc1ccc(F)cc1,9.86%
13,COc1ccc(Cl)cc1NC(=O)CN(C)C(=O)c1cccc(-n2cnnn2)c1,-53.6%
14,O=C(c1ccc(CS(=O)(=O)c2ccc(Br)cc2)o1)N1CCN(c2ccc(F)cc2)CC1,6.91%
15,O=C(Nc1ccc2c(c1)OCCO2)c1ccc(Br)cc1,-3.81%
16,Cc1ccc(C)c(NS(=O)(=O)c2cc(C(=O)Nc3ccccc3-c3ccccc3)ccc2C)c1,18.2%
17,Cc1cc(=O)oc2cc(Oc3ccc([N+](=O)[O-])cc3C(F)(F)F)ccc12,-15%
18,O=C(Cc1ccc(Cl)c(Cl)c1)OCC(=O)c1ccc[nH]1,-24.9%
19,O=C1NC(=O)N(c2ccc(Cl)cc2)C(=O)/C1=C\c1ccc(Sc2nc3ccccc3[nH]2)o1,-65.6%
20,O=C(Nc1ccc(Cl)cc1)Nc1ccccc1CC[N+](=O)[O-],7.79%
21,O=C1NC2=C(CCc3ccccc32)C(c2ccccc2)N1 (stereo not drawn),-20.8%
22,COC(=O)C1=CN(c2cc(C)cc(C)c2)C=C(C(=O)OC)C1c1ccc(OC)c(O)c1,10.9%
23,Cc1ccccc1-c1noc(-c2ccccc2C(=O)NCC2CCCO2)n1 (stereo not drawn),-3.02%
24,CCOC(=O)c1sc2c(c1C)c(=O)n(Cc1ccccc1)c(=O)n2CCN(C)C,-58.9%
25,Cc1ccc(C(=O)NNC(=O)C(C)Oc2ccc3ccccc3c2)o1 (stereo not drawn),-13.2%
